Assay outcomes: PubChem BioAssay, several laboratories
In the library only some 4.8% were active in any assay of this set; here they are far more common.
APP 5'UTR act – APP 5'UTR luciferase reporter activation; AID 1276; actives 1% (n = 190,000); activation, % at 2 µM; SH-SY5Y APP 5'UTR luciferase reporter, luminescence; zero percent = DMSO vehicle wells;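 active = activation above a set limit, based on mean plus 3 SD of controls, cut at about 140% in these data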
Hsp70 act – transcriptional activators of Hsp70; HeLa Hsp70 promoter luciferase reporter, luminescence; scaled: vehicle 0, proteasome-inhibitor control 100%; activation, % at 10 µM; actives 0.04% (n = 200,000);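 active = activation above the mean across all tested compounds plus 3 SD, cutoff set per campaign, cut at about 5.5% in these data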;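 also: 100% = MG132 at 30 µM as the positive control and 0% = DMSO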
NF-kB expr up – compounds increasing NF-kB expression in human neuronal cells; NF-kB reporter expression; stronger effect = higher value; fold change at 12.5 µM; actives 1.6% (n = 190,000); AID 1239; in the data active = fold change above about 3.3
Wee1 degr inh – human Wee1 degradation inhibition, primary screen; reporter increase, % at 5 µM; HeLa Luc-Wee1K328M stability, luciferase luminescence; 100% = proteasome inhibitor MG132 effect; P30291; actives 1.2% (n = 220,000);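 active = activation above the mean of all tested compounds plus 3 SD, set per screening run, cut at about 8.8% in these data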;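 also: cells exposed to compound for 20 h before luminescence read; 0% = DMSO alone and 100% = MG132 at 30 µM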
Target sequence (P30291 whole entry K328M): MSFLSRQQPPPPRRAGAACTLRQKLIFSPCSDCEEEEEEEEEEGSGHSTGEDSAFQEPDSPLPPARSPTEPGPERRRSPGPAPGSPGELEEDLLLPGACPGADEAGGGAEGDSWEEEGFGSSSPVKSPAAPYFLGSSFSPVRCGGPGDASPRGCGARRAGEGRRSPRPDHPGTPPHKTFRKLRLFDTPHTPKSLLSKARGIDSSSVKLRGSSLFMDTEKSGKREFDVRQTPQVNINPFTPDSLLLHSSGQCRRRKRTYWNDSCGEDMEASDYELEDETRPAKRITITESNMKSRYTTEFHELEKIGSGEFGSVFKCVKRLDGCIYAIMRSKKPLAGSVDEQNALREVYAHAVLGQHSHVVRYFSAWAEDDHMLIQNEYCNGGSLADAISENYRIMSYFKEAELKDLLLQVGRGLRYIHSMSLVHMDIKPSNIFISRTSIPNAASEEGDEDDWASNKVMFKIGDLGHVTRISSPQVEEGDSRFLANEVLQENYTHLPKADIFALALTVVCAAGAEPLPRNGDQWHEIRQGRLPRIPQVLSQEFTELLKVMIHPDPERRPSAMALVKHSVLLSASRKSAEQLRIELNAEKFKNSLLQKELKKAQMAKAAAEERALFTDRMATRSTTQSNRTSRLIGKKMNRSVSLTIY
STAT1 activator – increases IFN-gamma driven STAT1 reporter signal. NIH 3T3 STAT1-luciferase reporter, luminescence; 100% = IFN-gamma alone, no compound. activation (% of control), % at 5.5 µM. AID 932. actives 2.6% (n = 200,000);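 active = activation above the screen-wide mean activation plus 3 SD, cut at about 130% in these data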;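 also: raw ratio to IFN-gamma control signal so 100% means no change and 0% no light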
APP transl inh – APP translation inhibition; SH-SY5Y APP 5'UTR-luciferase reporter, luminescence; inhibition, % at 2 µM; actives 0.82% (n = 190,000); AID 1285;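 active = inhibition above a set limit, derived from the sample mean plus 3 SD, cut at about 45% in these data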
An asterisk follows results filed as active; x = no result shown.

SMILES | APP 5'UTR act | Hsp70 act | NF-kB expr up | Wee1 degr inh | STAT1 activator | APP transl inh
CCC(=O)N(C1=C(NC)C(=O)c2ccccc2C1=O)C(C)C | -22 | 0 | 0.89 | -4 | 93 | 22
CN1C(=O)C(CC(=O)NCC2CCCCC2)SC1=Nc1ccccc1 (configuration not stated) | 5 | 0 | 1.1 | -3 | 92 | -5
CCS(=O)(=O)Nc1cccc(C2=NN(S(=O)(=O)c3ccc(C)cc3)C(c3cccs3)C2)c1 (configuration not stated) | -15 | 0 | 0.86 | -2 | 104 | 16
COC(=O)COc1cccc(NC(=O)c2cccc(C)c2)c1 | 20 | 0 | 0.91 | -2 | 99 | -20
O=c1[nH]c2ccccc2nc1Cc1ccccc1 | -19 | 0 | 0.91 | 0 | 98 | 19
COC(=O)c1ccc(COC(=O)c2ccc(SC)cc2OC)cc1 | 29 | 0 | 1.7 | -3 | 135* | -29
COc1ccc(N2C(=S)NC3N2C(=S)NC3(C)c2ccccc2)cc1 (configuration not stated) | 55 | 0 | 6.7* | 1 | 125 | -55
N#Cc1c(N)nc2c(c1N)CC(=O)N2c1ccc(Cl)cc1 | 24 | 0 | 1.9 | 3 | 99 | -24
COc1ccc(-c2nc(-c3ccccn3)no2)cc1 | -46 | -1 | 0.24 | -5 | 10 | 46*
c1cncc(-c2nc(-c3ccc4c(c3)OCO4)cs2)c1 | 54 | 0 | 2.5 | 2 | 143* | -54
COC(=O)Cc1n[nH]c(=S)[nH]c1=O | -50 | 0 | 1.1 | 3 | 97 | 50*
CC1CCN(c2ccc(C(=O)NCCc3ccccc3)cn2)CC1 | 31 | 0 | 1.6 | 0 | 132* | -31
Nc1nc(-c2c[nH]c3ccccc23)cs1 | 13 | 0 | 0.42 | -5 | 93 | -13
COc1ccc(-c2csc(NCc3ccco3)n2)cc1 | 158* | 0 | 6.2* | -2 | 135* | -158
COc1ccc2c(c1)CCc1c(C(=O)N(C)c3ccccc3)noc1-2 | 72 | 1 | 2.1 | -2 | 129* | -72
COc1ccccc1C(=O)Nc1nnc(-c2ccco2)s1 | 145* | 0 | 3.2 | 8 | 138* | -145
Cc1ccc(Nc2nc(-c3c(C)nc4ccccn34)cs2)cc1 | -96 | 1 | 1.7 | -1 | 100 | 96*
Cn1c(O)c(/C=N/Nc2ccccc2)c(=O)n(C)c1=O | -12 | 0 | 1.3 | 3 | 82 | 12
Cc1cc(OCCCn2cnc3ccccc3c2=O)ccc1[N+](=O)[O-] | 4 | -1 | 0.81 | 2 | 106 | -4
CCSc1nnc(Nc2ccccc2)s1 | 42 | 0 | 1.8 | 0 | 126 | -42
N#CCCN1CCN(C(=S)c2ccc(-c3cccc(Cl)c3)o2)CC1 | 31 | 0 | 2 | 4 | 119 | -31
Cc1c(C(=O)OC(C)C(C)C[N+](C)(C)C)oc2ccccc12 (configuration not stated) | -6 | 0 | 0.91 | 0 | 96 | 6
Cc1cc(/C=c2/sc3nc4ccccc4n3c2=O)c(C)n1-c1ccccn1 | -60 | -1 | 0.17 | -3 | 23 | 60*
CC(C)CCNC(=O)C1C2C=CC3(CN(Cc4ccccc4Cl)C(=O)C13)O2 (configuration not stated) | 14 | 0 | 1.4 | 0 | 109 | -14
CN(NC1CC(=O)N(c2ccccc2)C1=O)c1ccccc1 (configuration not stated) | 9 | -1 | 1 | 11* | 94 | -9
SMILES | APP 5'UTR act | Hsp70 act | NF-kB expr up | Wee1 degr inh | STAT1 activator | APP transl inh
CCOC(=O)CN(C(=O)CSc1nnc(-c2cccc(OC)c2)o1)c1ccc(F)cc1 | 1 | 0 | 0.92 | 2 | 97 | -1
COc1ccc(OC)c(NC(=O)CSc2ncnc3c2cnn3-c2ccccc2Cl)c1 | 11 | 1 | 3.3* | 1 | 76 | -11
Cc1ccc(-c2nc(C)c(C(=O)O)s2)cc1 | 143* | 0 | 2.8 | 1 | 135* | -143
O=C(NCc1ccco1)c1ccc(COc2cccc3ccccc23)cc1 | 10 | 0 | 0.93 | 4 | 95 | -10
COc1ccc(N=c2oc3ccccc3cc2C(=O)Nc2ccccn2)cc1OC | 19 | 0 | 1.7 | 1 | 137* | -19
COc1ccc(Nc2nc(N)nc(CSC(=S)N3CCOCC3)n2)cc1 | 12 | 0 | 1.8 | -3 | 142* | -12
COc1cccc(/C=C/C(=O)OCC(=O)c2c[nH]c3ccccc23)c1OC | 11 | 0 | 1.3 | 5 | 91 | -11
COc1ccccc1C(=O)NNC(=O)c1cccc(F)c1 | 129 | 0 | 2.3 | 4 | 146* | -129
COc1ccc2sc(NC(=O)CC(C)C)nc2c1 | 94 | 1 | 3.5* | 8 | 146* | -94
CC(C)(C)C(=O)NC(=S)Nc1sc2c(c1C(N)=O)CCC2 | 46 | 0 | 2.1 | -2 | 146* | -46
COc1ccc(/C=C2\SC(=S)N(CC(=O)N3CCN(C)CC3)C2=O)cc1 | x | x | x | -1 | x | x
COc1ccccc1NC(=O)Nc1nnc(C(C)C)s1 | 43 | 0 | 1.7 | 0 | 140* | -43
COc1ccc2sc(NC(C)=O)nc2c1 | 103 | 0 | 2.4 | 2 | 136* | -103
CN(CCOc1ccc(Cl)cc1)C(=O)c1ccc(S(=O)(=O)N2CCOCC2)cc1 | 15 | 0 | 0.53 | -2 | 92 | -15
O=C(OCCN1C(=O)c2cccc3c(N4CCOCC4)ccc(c23)C1=O)c1ccc(Cl)cc1Cl | -94 | 0 | 1.8 | 3 | 108 | 94*
CC(=O)c1cccc(NC(=O)c2cc(C(C)C)on2)c1 | 119 | 0 | 3.9* | 0 | 122 | -119
Cc1ccc(Cn2ccnc2C(=O)Nc2ccccc2)cc1 | 85 | 0 | 1.1 | -2 | 142* | -85
CCOc1ccccc1NC(=O)Cn1nnc(C(=O)NCc2ccco2)c1N | -96 | 0 | 3.7* | -2 | 107 | 96*
Cc1sc(=NC(=O)c2ccco2)n(C)c1-c1ccc(F)cc1 | 126 | 0 | 3 | 3 | 127 | -126
Cc1ccc(C)c(N2CCN(C(=O)c3cn(C)c4ccc(S(=O)(=O)N(C)C)cc4c3=O)CC2)c1 | 3 | 0 | 1.9 | 8 | 106 | -3
CCOC(=O)C1=C(CSc2nc(CC)c(C)cc2C#N)OC(N)=C(C#N)C1c1ccccc1 (configuration not stated) | 11 | 0 | 0.96 | 3 | 87 | -11
CC(=O)OC(/C(O)=C(\C#N)c1nc2ccccc2[nH]1)c1ccccc1 (configuration not stated) | 18 | 0 | 3.6* | 0 | 100 | -18
COc1ccc(C2=NOC(CNC(N)=S)C2)cc1 (configuration not stated) | 115 | 2 | 4.3* | 0 | 106 | -115
